In the library only some 2.8% were active in any assay of this set; here they are far more common.
HSP90 refold inh: HSP90 refolding inhibition in rabbit reticulocyte lysate | AID 1789 | hit rate 0.91% among 290,000 | inhibition, % at 5.6 µM | luciferase refolding luminescence, 3 h;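 active = inhibition above the screen-wide mean plus 3 SD, computed separately per campaign, cut at about 16% in these data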;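 note: 0% = DMSO wells and 100% = 60 µM geldanamycin wells; inhibitors lower the luminescence because luciferase stays unfolded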
SENP6 block: inhibitors of human SENP6 protease | Q9GZR1 | Recombinant SENP6 catalytic domain, aminoluciferin luminescence | inhibition, % at 10 µM | hit rate 1.8% among 330,000 | AID 2599;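 active = inhibition above about 50% at the single tested dose, limit read from the data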;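 note: plate controls were DMSO wells with enzyme for no effect and DMSO wells lacking enzyme for full effect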
Target sequence (Q9GZR1 628-1112 limits assumed): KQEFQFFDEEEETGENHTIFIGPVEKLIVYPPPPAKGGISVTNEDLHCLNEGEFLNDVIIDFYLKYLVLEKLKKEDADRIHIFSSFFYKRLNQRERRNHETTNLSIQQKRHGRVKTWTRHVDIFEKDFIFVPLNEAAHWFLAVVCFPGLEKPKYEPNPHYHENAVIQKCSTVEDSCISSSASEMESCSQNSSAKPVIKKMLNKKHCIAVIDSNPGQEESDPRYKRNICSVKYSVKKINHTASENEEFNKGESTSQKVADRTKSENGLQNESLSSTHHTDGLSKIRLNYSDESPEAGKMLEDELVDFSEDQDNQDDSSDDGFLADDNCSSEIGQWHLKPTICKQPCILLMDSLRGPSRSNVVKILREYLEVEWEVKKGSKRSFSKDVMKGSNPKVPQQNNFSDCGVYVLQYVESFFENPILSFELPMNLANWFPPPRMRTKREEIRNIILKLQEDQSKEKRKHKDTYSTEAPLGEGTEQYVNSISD
SENP7 block: blocks the human protease SENP7; inhibition, % at 5 µM; hit rate 1.5% among 330,000; recombinant SENP7, Z-RLRGG-aminoluciferin luminescence, 40 min; Q9BQF6; AID 434973;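 active = inhibition above about 50% at the single test dose, limit read from the data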;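 note: plate controls were DMSO with enzyme for no effect and no enzyme buffer wells for full effect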
SENP8 block-1: SENP8 protease inhibition; inhibition, % at 10 µM; AID 2540; purified SENP8, Z-RLRGG-aminoluciferin cleavage, luminescence; Q96LD8; hit rate 1.2% among 330,000; in the data active = inhibition above about 50%
SENP8 block-2: SENP8 (human) protease inhibition | Q96LD8 | hit rate 0.64% among 360,000 | inhibition, % at 20 µM | recombinant SENP8, Nedd8 substrate fluorescence; in the data active = inhibition mostly above about 40%, no sharp cut-off; inactive = mostly below about 27%
SENP8 conf: confirmation of human SENP8 protease inhibitors | hit rate 40% among 6,200 | AID 488912 | shares compounds with SENP7 block | inhibition, % at 12.5 µM | Recombinant SENP8, Z-RLRGG-aminoluciferin luminescence, 60 min;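 active = mean inhibition across replicates above about 50%, limit read from the data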
SENP6 conf: confirmation of human SENP6 protease inhibitors; hit rate 58% among 6,200; shares compounds with SENP7 block; inhibition, % at 12.5 µM; recombinant SENP6, Z-RLRGG-aminoluciferin luminescence
SENP7 conf: human SENP7 inhibition, confirmed; recombinant SENP7, Z-RLRGG-aminoluciferin luminescence, 40 min; shares compounds with SENP7 block; inhibition, % at 12.5 µM; hit rate 69% among 6,200; AID 488917
Casp3 select: caspase-3 inhibition (SENP selectivity assay); shares compounds with SENP7 block; purified caspase-3, Z-DEVD-aminoluciferin luminescence, 60 min; inhibition, % at 12.5 µM; hit rate 60% among 6,200;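 active = mean inhibition above about 50%, limit read from the data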;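 note: plate controls were enzyme with DMSO for no effect and wells without caspase-3 for full effect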
Target sequence (P42574 28-227 limits assumed): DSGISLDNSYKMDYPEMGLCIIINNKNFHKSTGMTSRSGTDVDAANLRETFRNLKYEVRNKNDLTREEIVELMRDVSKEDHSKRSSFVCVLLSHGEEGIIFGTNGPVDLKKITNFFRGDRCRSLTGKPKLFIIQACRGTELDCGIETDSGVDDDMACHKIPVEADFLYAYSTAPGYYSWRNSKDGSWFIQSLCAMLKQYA
SENP luc ctr: counter-screen for SENP inhibitors: luminescence interference; shares compounds with SENP7 block; Pre-incubated SENP8/Z-RLRGG-aminoluciferin, luciferase luminescence interference; inhibition, % at 12.5 µM; hit rate 39% among 6,200; AID 488919;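 active = mean inhibition above about 50% when retested at one dose, limit read from the data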;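 note: plate controls were DMSO wells with completed reaction for no effect and substrate without enzyme for full effect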
Starred values were filed as active, the others as inactive; i = inactive; · = not tested or not shown.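 Rule for the calls, unless noted: active = mean inhibition above about 50% in the one-dose retest (limit read from the data); inactive = the rest.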

SMILES | HSP90 refold inh | SENP6 block | SENP7 block | SENP8 block-1 | SENP8 block-2 | SENP8 conf | SENP6 conf | SENP7 conf | Casp3 select | SENP luc ctr
O=C(Nc1ccc2ccccc2n1)c1ccccc1 | 11 | 88* | 93* | 87* | 19 | 85* | 85* | 98* | 89* | 89*
C#CCN1C(=O)S/C(=C\c2ccc(-c3ccc(Cl)c(C(=O)O)c3)o2)C1=O | 23* | 70* | 21 | 49 | -167 | 74* | 74* | 82* | 32 | 40
c1ccc(-c2nnc(-c3ccccn3)nn2)nc1 | · | 14 | 11 | 79* | 33 | -4 | 54* | 85* | 86* | 66*
COc1ccccc1CNC(=O)c1ccc(S(=O)(=O)N(C)c2ccccc2)cc1 | · | -18 | 6 | 1 | 8 | · | · | · | · | ·
O=C(c1cc2ccccc2oc1=O)N(Cc1ccc(F)cc1)C1CCS(=O)(=O)C1 (stereo not given) | 2 | -21 | 13 | 0 | -18 | · | · | · | · | ·
c1ccc(-c2nnc(-c3ccccc3)nn2)cc1 | -2 | 88* | 96* | 83* | 28 | 8 | 13 | 26 | 36 | 29
O=C(O)CSc1nc2c(cnn2-c2ccccc2)c(=O)n1-c1ccc(Br)cc1 | 4 | 56* | 3 | 41 | 19 | 40 | 37 | 24 | 10 | 60*
Cc1ccc(/C=C/C(=O)c2ccccc2)cc1 | 7 | 78* | 40 | 26 | 17 | 51* | 60* | 64* | 4 | 65*
COc1cc(/C=C2/SC(=S)N(Cc3ccccc3)C2=O)ccc1O | -4 | 49 | 4 | 0 | 29 | · | · | · | · | ·
COc1ccc(CNC(=O)C2CCN(S(=O)(=O)c3c(C)n[nH]c3C)CC2)cc1 | 0 | 1 | 22 | -2 | 16 | · | · | · | · | ·
CC1(C)CC(=O)C=C(c2ccc3c(c2)OCO3)C1 | · | -11 | -12 | -4 | -222 | · | · | · | · | ·
CC(=O)NC(Cc1ccccc1)C(=O)N1CCN(C(=O)c2ccco2)CC1 (stereo not given) | -4 | -19 | -2 | -7 | 6 | · | · | · | · | ·
CCc1ccc(OCCNc2cc(N3CCNC(C)C3)ccc2[N+](=O)[O-])cc1 (stereo not given) | · | 0 | 8 | -8 | 27 | · | · | · | · | ·
O=C(c1ccc(COc2ccccc2[N+](=O)[O-])o1)N1CCCCC1 | -4 | 4 | -4 | 3 | 20 | · | · | · | · | ·
O=C(Nc1ccc2[nH]ncc2c1)c1cccc(F)c1 | 0 | 0 | 1 | -14 | 15 | · | · | · | · | ·
Cc1cc(/C=C2/C(=O)NN(c3ccccc3)C2=O)c(C)n1-c1cccc(O)c1 | 14 | 80* | 65* | 66* | 29 | 68* | 73* | 93* | 67* | 11
COc1ccccc1C(=O)Nc1nc(-c2ccc3c(c2)OCCO3)cs1 | 1 | 14 | 3 | 24 | -188 | · | · | · | · | ·
O=C(Nc1cccc(-c2nn[nH]n2)c1)c1ccc(Cl)s1 | -1 | 51* | 16 | 22 | 2 | 42 | 36 | 72* | 35 | 58*
Cn1ccnc1SC(C(=O)O)c1ccccc1 (stereo not given) | -3 | 4 | 4 | 12 | 2 | · | · | · | · | ·
O=C(c1cnn(-c2cccc(F)c2)c1)c1ccccc1O | -7 | 71* | 68* | 58* | 12 | 16 | 72* | 84* | 56* | 12
CCN(CC)S(=O)(=O)c1cc(C(=O)Nc2cc(C)on2)c(Cl)cc1Cl | -1 | -3 | -8 | -8 | -1 | · | · | · | · | ·
Cc1ccc(C(O)c2ncc(-c3ccc(Cl)cc3)[nH]2)c(C)c1 (stereo not given) | · | · | · | · | 8 | · | · | · | · | ·
CCn1c(/C=C/c2ccccc2)nc2ccccc21 | 4 | 97* | 92* | 85* | -270 | 94* | 94* | 101* | 94* | 95*
COc1cccc(/C=N/Nc2snc(SC)c2C#N)c1O | -1 | 99* | 96* | 96* | -255 | 95* | 98* | 100* | 94* | 79*
CCCOc1ccc(C2C3=C(CCCC3=O)N(CC(=O)O)C3=C2C(=O)CCC3)cc1OCC | 2 | 6 | -1 | 5 | -67 | · | · | · | · | ·
SMILES | HSP90 refold inh | SENP6 block | SENP7 block | SENP8 block-1 | SENP8 block-2 | SENP8 conf | SENP6 conf | SENP7 conf | Casp3 select | SENP luc ctr
Cc1cc(NC(=O)COC(=O)CCS(=O)(=O)c2ccc(C)c(C)c2)no1 | 0 | -3 | 1 | 8 | 1 | · | · | · | · | ·
Cn1cc([N+](=O)[O-])c(C(=O)NCc2ccccc2)n1 | 3 | -19 | 7 | 5 | 5 | · | · | · | · | ·
Cc1cc(C)cc(NC(=S)Nc2cccc3cnccc23)c1 | 1 | 81* | 37 | 81* | -122 | 6 | 19 | 4 | -3 | -3
COc1ccc(CCC(=O)Nc2sccc2C#N)cc1 | -4 | 86* | 87* | 80* | · | 84* | 85* | 98* | 89* | 59*
CCCOc1ccc(N2CC(C(=O)Nc3ccccc3OC)CC2=O)cc1 (stereo not given) | 1 | 3 | -12 | 0 | 8 | · | · | · | · | ·
CN(C)c1ccc(/C=N/N=C/c2ccccc2O)cc1 | -6 | 86* | 97* | 84* | -26 | 47 | 58* | 61* | 59* | 34
CC(=O)N1c2ccccc2N=C(c2ccc(C(F)(F)F)cc2)C1C(=O)NC1CCCC1 (stereo not given) | · | · | · | · | -103 | · | · | · | · | ·
Cc1cc(C(=O)Nc2ccc3ccccc3c2)oc1C | 7 | 68* | 54* | 61* | -56 | 2 | 66* | 89* | 50* | 53*
CCS(=O)(=O)c1nc(S(=O)(=O)c2ccc(C)cc2)c(NCCCN2CCOCC2)s1 | 2 | -4 | -1 | 4 | 9 | · | · | · | · | ·
Cc1ccc2nc(-c3cccc(NC(=O)c4ccco4)c3)[nH]c2c1 | 6 | 92* | 95* | 87* | -33 | 2 | 93* | 101* | 89* | 92*
O=C(OCn1nnc2ccccc2c1=O)C1COc2ccccc2O1 (stereo not given) | 0 | -30 | 6 | 7 | 9 | · | · | · | · | ·
CN1CCN(c2ccc(NC(=O)c3cccs3)cc2)CC1 | 0 | 54* | 39 | 28 | 1 | 25 | 24 | 72* | 82* | 47
CC(CCl)OC(C)CCl (stereo not given) | · | -13 | 1 | 7 | 2 | · | · | · | · | ·
CSc1ccccc1NC(=O)COc1ccc(Cl)cc1Cl | 2 | 25 | 8 | 4 | 16 | · | · | · | · | ·
Cn1nccc1C(=O)Nc1ccc2c(c1)OCCO2 | 6 | 81* | 71* | 55* | 14 | 58* | 58* | 88* | 88* | 65*
CC(=O)CCC(=O)N1CCC(n2nccc2NC(=O)c2ccccc2C)CC1 | 7 | -3 | -12 | -1 | 7 | · | · | · | · | ·
Oc1ccc(Cl)cc1-c1cc(-c2ccccc2)n[nH]1 | 2 | 21 | 3 | 8 | 6 | · | · | · | · | ·

Screens: PubChem BioAssay, several laboratories
